Bioassay records: PubChem BioAssay, National Center for Advancing Translational Sciences (NCATS)
Abeta yeast res = compounds reversing amyloid beta toxicity in yeast. yeast expressing A-beta42, growth rescue, OD600, 48 h; response scale: 0% DMSO, 100% iron-clioquinol control. Potency, µM (doses to about 46.1 µM), actives largely listed as activators. 410,000 compounds, 0.063% hits; further: nearly all actives have a fitted effect of over 55% in size
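Yeast growth medium received pinned compounds, then yeast cells expressing toxic A-beta were added; plates incubated at 30 C for 48 hr. Growth read as absorbance at 600 nm, normalized to DMSO and equimolar FeCl3 plus clioquinol controls.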
TDP43 rescue = rescues yeast growth from TDP-43 toxicity. TDP-43 expressing yeast growth rescue, BacTiter-Glo, 24 h. Potency, µM (top dose mostly 46.1 µM), usual class: activators. AID 652104. 410,000 compounds, 1.8% hits; further: nearly all actives have a fitted effect of over 50% in size
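In this qHTS, compounds that restore growth of yeast expressing TDP-43 appear as activators. Cells (OD600=0.02, galactose medium, raffinose-pregrown) are incubated with compound 24 hr at 30 deg C and growth is quantified by BacTiter-Glo.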
aSyn yeast inh = alpha-synuclein toxicity inhibition in yeast. Yeast expressing alpha-synuclein, growth rescue, BacTiter-Glo, 24 h. Potency, µM (top dose mostly 46.1 µM), most hits filed as activators. 370,000 compounds, 0.14% hits; further: nearly all actives have a fitted effect of over 65% in size
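Galactose-induced alpha-syn yeast (OD600=0.02, raffinose-pregrown) + pinned cpd, 24 hr, 30 deg C; growth by BacTiter-Glo luminescence. Growth restoration scores as activation.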
FUS yeast rescue = rescues growth of FUS-expressing yeast. S. cerevisiae FUS-expressing, growth rescue, OD600, 24 h. Potency, µM (highest dose often 76.6 µM), actives largely listed as activators. 390,000 compounds, 0.24% hits. AID 1347120; further: nearly all actives have a fitted effect of over 55% in size
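Restored growth of FUS-toxic S. cerevisiae, read as 600 nm absorbance after 24 h at 30C in galactose medium (starting OD 0.005). Controls CP55940 and DMSO.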
Numbers stand for hits; n = inactive; u = inconclusive; x = not tested or not shown. The list is not random: actives were taken first. Their share in the collection is about 2.1%. The call rests on the fitted dose curve; in most records, active means well fitted curve in the direction sought with a large enough effect; inconclusive means small, poorly fitted or top-dose-only effect, or another doubt; inactive means no such curve, though single readings can be large; an effect the other way counts as inactive or inconclusive.

SMILES | Abeta yeast res | TDP43 rescue | aSyn yeast inh | FUS yeast rescue
Cc1ccc(Nc2nc3ccccc3c3nnc(C)n23)cc1Cl | n | n | x | n
c1coc(-c2nnc3n2N=C(c2ccc4ccccc4c2)CS3)c1 | x | x | x | n
CCC[C@H]1[C@@H](O)CC[C@@]23CCCN2C(=O)CCC[C@@H]13 | x | x | x | n
COc1ccc(C2=CC(=O)C[C@H](c3ccc4c(c3)OCO4)C2)cc1 | n | 11µM | n | n
COc1ccccc1CNC(=O)c1cc(-c2cc(F)ccc2OC(C)C)n[nH]1 | n | 25µM | n | n
CC1(C)c2[nH]c3ccccc3c2C[C@H]2C(=O)N(Cc3ccccc3)C(=O)N21 | u | x | x | n
CCCOc1ccc(-c2nnc(-c3ccco3)o2)cc1 | n | u | n | n
Cc1cc(N2CCN(c3ccccc3F)CC2)n2cnnc2n1 | n | u | x | n
CC(=O)Nc1sc(NC(=O)c2ccco2)nc1-c1cccs1 | n | n | n | n
CCN1C(=O)[C@@H]2[C@@H](c3ccc(-c4ccc(Cl)c(Cl)c4)cc3)N3CCC[C@@]3(C(=O)OC)[C@@H]2C1=O | n | n | n | 20µM
Clc1ccccc1-c1ccc(/C=N/n2cnnc2)o1 | n | 11µM | n | n
CCCN1CCOC(CC(=O)Nc2ccc([N+](=O)[O-])cc2)C1=O (stereo not given) | n | 20µM | n | n
O=C(Oc1ccc(Cl)c2cccnc12)c1cccnc1 | n | 11µM | n | n
Cc1ccc2c(C)c(C(=O)N3CCN(c4cnccn4)CC3)oc2c1C | n | 13µM | n | x
CCCCNC(=O)C[C@H]1C[C@@]2(C(=O)OC)C(=C[C@H](COCc3ccccc3)O[C@@H]2C)N(Cc2ccco2)C1=O | x | x | x | n
CCOC(=O)C1CCN(C(=O)c2oc3ccc4c(c3c2C)C(O)CC2(CCCCC2)O4)CC1 (stereo not given) | n | 25µM | n | u
O=CNc1ccc2c(c1)Cc1cc([N+](=O)[O-])ccc1-2 | n | 22.4µM | n | n
O=C(CCc1ccccc1)NC(=S)Nc1ccccc1[N+](=O)[O-] | u | 13µM | n | n
Cc1nc2ccc(NS(=O)(=O)c3ccc(F)c(F)c3F)cc2s1 | n | 20µM | u | n
O=C1C=C(c2ccc(-c3ccccc3)cc2)C[C@@H](c2ccc3c(c2)OCO3)C1 | n | n | n | n
Cc1cc(C)nc(NC(=NCCc2c[nH]c3ccccc23)NC(=O)Nc2ccc(Cl)cc2)n1 | n | 22µM | n | x
Cc1ccc(CN(Cc2cccn2-c2nnc(N3CCCC3=O)s2)C(=O)Nc2ccccc2Cl)cc1 | n | n | x | 35µM
CCC[C@H](/C=C/C(=O)OC(C)(C)C)Sc1ccc(OC)cc1 | x | x | x | n
CCCN(Cc1ccccc1)C(=S)Nc1ccc(F)cc1 | n | 18µM | n | n
O=C(Nc1ccccc1Oc1ccccc1)NC1CCCCN(Cc2cccc(Cl)c2)C1=O (stereo not given) | x | x | x | n
SMILES | Abeta yeast res | TDP43 rescue | aSyn yeast inh | FUS yeast rescue
COc1ccc(C(=O)NCc2nc(-c3cccc(C)c3)no2)cc1OC | n | n | x | n
Cc1nc2nc(NC(=O)c3ccc(C(C)(C)C)cc3)[nH]n2c(=O)c1C | n | n | x | n
CC(=O)Nc1ccc(C(=O)O)cc1 | n | n | n | n
CCc1ccc(CNC(=O)CSCc2cnn(-c3ccccc3)c2-n2cccc2)cc1 | n | n | x | n
COC(=O)c1ccc(Cn2nc([N+](=O)[O-])c(Br)c2C)cc1 | u | 14µM | u | n
CCCCCOc1ccc(C(=O)NCC2(c3ccccc3)CCOCC2)cc1 | n | n | n | u
CCN(CC)CC(=O)c1c(C)n(C)c2ccc(OC)cc12 | x | x | n | x
COCC(=O)N1C[C@H]2CON(C)[C@H]2C[C@H]1c1cccc(-c2ccccc2OC)c1 | n | n | n | n
Cc1nnc(NC(=O)c2nc(SCc3ccccc3F)ncc2Cl)s1 | n | 15.8µM | x | u
O=c1c(Sc2ccccc2)c(C(F)(F)F)[nH]n1-c1ccccc1 | n | 14.1µM | x | n
O=C(O)c1ccc(N2N=C(c3ccccc3)CC2c2ccccc2)cc1 (stereo not given) | n | 13µM | n | n
COc1c(C)cc(Br)cc1C(=O)Nc1cccc(NC(=O)c2ccco2)c1 | n | u | n | x
O=C(COc1ccc(Cl)cc1)NCCSCc1ccccc1Cl | n | 25.1µM | n | n
CC1(C(=O)NS(=O)(=O)c2ccccc2Cl)CCN1C(=O)C1(c2ccc(Cl)cc2)CCC1 (stereo not given) | n | 13µM | n | n
COc1ccc(OC)c(C(c2nnnn2C2CCCC2)N2CCN(c3ccccc3F)CC2)c1 (stereo not given) | n | 32µM | n | n
Cc1cc(C)c(C#N)c(Sc2nnnn2-c2ccccc2)n1 | n | n | n | n
O=C1CC(c2nc3ccccc3n2Cc2c(F)cccc2Cl)CN1c1cccc(C(F)(F)F)c1 (stereo not given) | n | 25.1µM | x | n
CC(=O)Nc1ccc(Nc2cc(C)nc3c(-c4ccc(Cl)cc4)cnn23)cc1 | n | 3.16µM | n | x
O=S(=O)(c1cccc(C(F)(F)F)c1)N1CCN(c2nc(-c3ccccc3)nc3ccccc23)CC1 | x | x | n | x
COC(=O)c1cc(-c2ccc(F)c(Cl)c2)c(=O)n2c1CCC2 | x | x | x | n
Cc1c(C(=O)NCc2ccc(F)cc2)sc2nc(-c3ccccc3)cn12 | n | n | x | n
Cc1ccc(C2Nc3cccc4cccc(c34)N2)s1 | n | 10µM | n | x
O=C(c1ccoc1)N1CCN(c2cc(-c3ccncc3)nc3cc(-c4cccc(Cl)c4)nn23)CC1 | n | u | n | n
COc1ccc(NC(=O)C2CC(c3c(F)cccc3Cl)=NO2)cc1 (stereo not given) | n | 12.6µM | n | n
CCCCCc1ccc(NC(=O)OCCCN2CCC3(CCC(c4ccccc4)CC3)C2=O)cc1 (stereo not given) | x | x | x | n
SMILES | Abeta yeast res | TDP43 rescue | aSyn yeast inh | FUS yeast rescue
CC1CCCCN1C(=O)CSc1nc2ccccc2nc1Cc1ccc(Cl)cc1 (stereo not given) | n | n | x | 25µM
COC(=O)[C@@]12CCCCN1[C@H](c1ccc(-c3ccc4c(c3)OCO4)c(OC)c1)[C@@H]1C(=O)N(C)C(=O)[C@@H]12 | n | 13µM | n | 11µM
O=S(=O)(c1ccc(Cl)cc1)N1CCCCCC1 | n | n | n | n
CC(C)COc1ccc(-c2nnc(-c3ccco3)o2)cc1 | n | 10µM | n | n
CC(=O)Oc1ccc2nc(/C=C/c3ccc(C=O)cc3)oc(=O)c2c1 | n | n | n | n
COC(=O)C1=C(C(=O)OC)SC(=C2C(=S)C(C)(C)N(C(=O)C(C)C)c3ccccc32)S1 | n | 3.2µM | u | n
CCN(CCCNC(=O)c1cc2cc3cc(C)ccc3nc2s1)c1cccc(C)c1 | n | n | x | 32µM
COc1ccc(C2SCCN2C(=S)Nc2ccc(Cl)cc2)cc1 (stereo not given) | n | n | n | x
O=C(Nc1ccc(Oc2ccccc2)cc1)C1CCN(c2ncccn2)CC1 | n | n | n | n
C#CCN1CC(N(C)CCOC(=O)c2ccc(OC)c(OC)c2)CS1(=O)=O (stereo not given) | x | x | x | n
Cc1ccc(NC(=O)c2cc(C)nn2-c2ccccc2)cc1 | n | 17.8µM | n | n
Cc1ccccc1CN1CCCCC(NC(=O)Nc2ccccc2)C1=O (stereo not given) | x | x | x | n
CCCCNc1c(-c2ccc(OC)c(SC3CCCCC3)c2)nc2cnccn12 | n | n | n | 32µM
COc1ccc2c(c1)N=C(c1[nH]c3ccccc3c1CCN1C(=O)c3ccccc3C1=O)[C@]2(O)CCN1C(=O)c2ccccc2C1=O | x | x | x | 17.8µM
CN(C)c1ccc(C(=O)OCc2cc(=O)n3ccsc3n2)cc1 | n | u | n | n
O=C(c1c[nH]c(C(=O)C(Cl)(Cl)Cl)c1)c1ccc(F)cc1Cl | n | 8.9µM | n | n
Cc1ccc(N(CC(=O)Nc2ccc(Br)cc2)S(=O)(=O)c2cccs2)cc1 | n | n | x | n
COc1ccc(CCNc2cc(C)nc3c(-c4ccccc4)cnn23)cc1OC | n | n | n | u
